Experimental data taken from PubChem BioAssay AID651656 (NMMLSC, 2012).
Active and inactive are the calls of the source.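 The calls were made as follows: active = viability at the highest tested concentration below 50%; inactive = the rest.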

Assay: viability loss, K562-ABCB6 cells – cell-based, CellTiter-Glo luminescence, PowderSet01 powders, cytotoxicity control for ABCB6 inhibitor project, dose response (AID 651656)

CC(=O)Nc1ccc(NC(=O)c2nc(S(=O)(=O)Cc3ccccc3)ncc2Cl)cc1
outcome: inactive

CC(=O)Nc1ccc(NC(=O)c2nc(S(=O)(=O)Cc3cccc(C)c3)ncc2Cl)cc1
outcome: inactive

CCc1ccc(NC(=O)c2nc(S(=O)(=O)Cc3ccccc3)ncc2Cl)cc1
outcome: inactive

CCOc1ccccc1NC(=O)c1nc(S(=O)(=O)Cc2cccc(C)c2)ncc1Cl
outcome: inactive
